# Experimental data: article PMC8384837, “Expanding the binding specificity for RNA recognition by a PUF domain”
# Columns and labels:
# Experiment in all cases: yeast three-hybrid, YBZ-1, SC-Leu-His + 0.5 mM 3-AT, 4 days
# Conditions in all cases: tags: N-Gal4 AD-HA kept; label: inside an RPR1-promoter hybrid RNA with tandem MS2 sites; ssRNA
# PUM1 PUF domain R3-RMW = PUM1 PUF domain R3-RMW (Homo sapiens, UniProt Q14671 828-1176, C935R;R936M;Q939W)
# Outline: (§1)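 The interaction score is the log change in how often each variant appears, from input to selection. Frequencies came from PCR-amplified, Illumina-sequenced repeat regions of Pumilio-1 PUF domain libraries grown in strain YBZ-1 (LexA–MS2 coat fusion, HIS3 reporter) alongside matching RNA elements. Input plates were SC-Leu and selection plates were SC-Leu-His + 0.5 mM 3-AT, each for four days, and the log2 calculation used a pseudocount of 1 where a variant was absent.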
# PUM1 PUF domain R1-RSQ = PUM1 PUF domain R1-RSQ (Homo sapiens, UniProt Q14671 828-1176, S863R;R864S)
# Outline: as §1
# PUM1 PUF domain R1-SWR = PUM1 PUF domain R1-SWR (Homo sapiens, UniProt Q14671 828-1176, R864W;Q867R)
# Outline: as §1
# PUM1 PUF domain R3-FSN = PUM1 PUF domain R3-FSN (Homo sapiens, UniProt Q14671 828-1176, C935F;R936S;Q939N)
# Outline: as §1
# PUM1 PUF domain R5-ARK = PUM1 PUF domain R5-ARK (Homo sapiens, UniProt Q14671 828-1176, C1007A;Q1011K)
# Outline: as §1
# PUM1 PUF domain R7-RCR = PUM1 PUF domain R7-RCR (Homo sapiens, UniProt Q14671 828-1176, S1079R;N1080C;E1083R)
# Outline: as §1
# PUM1 PUF domain R8-QWK = PUM1 PUF domain R8-QWK (Homo sapiens, UniProt Q14671 828-1176, N1122Q;Y1123W;Q1126K)
# Outline: as §1
# PUM1 PUF domain R6-LWT = target: T1, PUM1 PUF domain R6-LWT (Homo sapiens, UniProt Q14671 828-1176, N1043L;Y1044W;Q1047T)
# T1 sequence: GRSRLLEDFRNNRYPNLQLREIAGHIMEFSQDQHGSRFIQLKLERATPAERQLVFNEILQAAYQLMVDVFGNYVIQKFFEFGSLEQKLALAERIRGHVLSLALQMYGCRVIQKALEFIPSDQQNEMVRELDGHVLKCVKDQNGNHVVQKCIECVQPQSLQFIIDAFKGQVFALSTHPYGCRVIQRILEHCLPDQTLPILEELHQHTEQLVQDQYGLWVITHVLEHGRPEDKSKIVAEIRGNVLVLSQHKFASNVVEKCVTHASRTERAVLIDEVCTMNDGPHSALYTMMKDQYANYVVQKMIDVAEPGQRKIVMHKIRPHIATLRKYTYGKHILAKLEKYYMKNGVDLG
# Outline: as §1
# PUM1 PUF domain R8-HFT = PUM1 PUF domain R8-HFT (Homo sapiens, UniProt Q14671 828-1176, N1122H;Y1123F;Q1126T)
# Outline: as §1
# PUM1 PUF domain R4-LNC = PUM1 PUF domain R4-LNC (Homo sapiens, UniProt Q14671 828-1176, N971L;H972N;Q975C)
# Outline: as §1
sequence,measurement,setting,value
GGCUAGAACUAGUGGAUCCCCCGGCGCCCGGCGGCUCGAGCCCGGGUAAGUGUAAUUAGUCUGCAUGCCGCCGGGCGCCAUGCCUGCAGGUCGACUCUAGAAAACAUG,binding signal,PUM1 PUF domain R3-RMW,2.28 log2 enrichment (interaction score)
GGCUAGAACUAGUGGAUCCCCCGGCGCCCGGCGGCUCGAGCCCGGGUAAGUGUAAAUUGUCUGCAUGCCGCCGGGCGCCAUGCCUGCAGGUCGACUCUAGAAAACAUG,binding signal,PUM1 PUF domain R1-RSQ,5.08 log2 enrichment (interaction score)
same,binding signal,PUM1 PUF domain R1-SWR,0.84 log2 enrichment (interaction score)
GGCUAGAACUAGUGGAUCCCCCGGCGCCCGGCGGCUCGAGCCCGGGUAAGUGUAAAUCGUCUGCAUGCCGCCGGGCGCCAUGCCUGCAGGUCGACUCUAGAAAACAUG,binding signal,PUM1 PUF domain R1-RSQ,4.74 log2 enrichment (interaction score)
same,binding signal,PUM1 PUF domain R1-SWR,3.04 log2 enrichment (interaction score)
GGCUAGAACUAGUGGAUCCCCCGGCGCCCGGCGGCUCGAGCCCGGGUAAGUGUAAGUAGUCUGCAUGCCGCCGGGCGCCAUGCCUGCAGGUCGACUCUAGAAAACAUG,binding signal,PUM1 PUF domain R3-FSN,2.79 log2 enrichment (interaction score)
GGCUAGAACUAGUGGAUCCCCCGGCGCCCGGCGGCUCGAGCCCGGGUAAGUGUUAAUAGUCUGCAUGCCGCCGGGCGCCAUGCCUGCAGGUCGACUCUAGAAAACAUG,binding signal,PUM1 PUF domain R5-ARK,3.13 log2 enrichment (interaction score)
GGCUAGAACUAGUGGAUCCCCCGGCGCCCGGCGGCUCGAGCCCGGGUAAGUGUCAAUAGUCUGCAUGCCGCCGGGCGCCAUGCCUGCAGGUCGACUCUAGAAAACAUG,binding signal,PUM1 PUF domain R5-ARK,0.39 log2 enrichment (interaction score)
GGCUAGAACUAGUGGAUCCCCCGGCGCCCGGCGGCUCGAGCCCGGGUAAGUUUAAAUAGUCUGCAUGCCGCCGGGCGCCAUGCCUGCAGGUCGACUCUAGAAAACAUG,binding signal,PUM1 PUF domain R7-RCR,5.68 log2 enrichment (interaction score)
GGCUAGAACUAGUGGAUCCCCCGGCGCCCGGCGGCUCGAGCCCGGGUAAGUCUAAAUAGUCUGCAUGCCGCCGGGCGCCAUGCCUGCAGGUCGACUCUAGAAAACAUG,binding signal,PUM1 PUF domain R7-RCR,4.6 log2 enrichment (interaction score)
GGCUAGAACUAGUGGAUCCCCCGGCGCCCGGCGGCUCGAGCCCGGGUAAGGGUAAAUAGUCUGCAUGCCGCCGGGCGCCAUGCCUGCAGGUCGACUCUAGAAAACAUG,binding signal,PUM1 PUF domain R8-QWK,3.09 log2 enrichment (interaction score)
GGCUAGAACUAGUGGAUCCCCCGGCGCCCGGCGGCUCGAGCCCGGGUAAGUGUAAAUAGUCUGCAUGCCGCCGGGCGCCAUGCCUGCAGGUCGACUCUAGAAAACAUG,binding signal,PUM1 PUF domain R8-QWK,2.09 log2 enrichment (interaction score)
same,binding signal,PUM1 PUF domain R6-LWT,6.06 log2 enrichment (interaction score)
GGCUAGAACUAGUGGAUCCCCCGGCGCCCGGCGGCUCGAGCCCGGGUAAGUGAAAAUAGUCUGCAUGCCGCCGGGCGCCAUGCCUGCAGGUCGACUCUAGAAAACAUG,binding signal,PUM1 PUF domain R6-LWT,2.9 log2 enrichment (interaction score)
GGCUAGAACUAGUGGAUCCCCCGGCGCCCGGCGGCUCGAGCCCGGGUAAGCGUAAAUAGUCUGCAUGCCGCCGGGCGCCAUGCCUGCAGGUCGACUCUAGAAAACAUG,binding signal,PUM1 PUF domain R8-HFT,3.48 log2 enrichment (interaction score)
GGCUAGAACUAGUGGAUCCCCCGGCGCCCGGCGGCUCGAGCCCGGGUAAGUGUAUAUAGUCUGCAUGCCGCCGGGCGCCAUGCCUGCAGGUCGACUCUAGAAAACAUG,binding signal,PUM1 PUF domain R4-LNC,2.66 log2 enrichment (interaction score)
